Measurements from PubChem BioAssay (Tox21).
Records with an inconclusive call do not appear. Entries that show only a call come without a potency. A number with no mark means an inactive call. The source made the active and inactive calls. Calls follow the shape of the full dose curve.
Potency is read from the fitted curve at half-maximal effect.

Each molecule was assayed against Acetylcholinesterase (Homo sapiens) (UniProt P22303) (assay: Acetylcholinesterase (AChE) small molecule antagonists: colormetric cell-based qHTS assay (AID 1347395; also: nearly all actives have a fitted effect of over 30% in size)). Settings: SH-SY5Y cells AChE activity, colorimetric (Ellman); series mostly up to 115 µM.
Sequence of Acetylcholinesterase (Homo sapiens) (P22303 whole entry, looked up): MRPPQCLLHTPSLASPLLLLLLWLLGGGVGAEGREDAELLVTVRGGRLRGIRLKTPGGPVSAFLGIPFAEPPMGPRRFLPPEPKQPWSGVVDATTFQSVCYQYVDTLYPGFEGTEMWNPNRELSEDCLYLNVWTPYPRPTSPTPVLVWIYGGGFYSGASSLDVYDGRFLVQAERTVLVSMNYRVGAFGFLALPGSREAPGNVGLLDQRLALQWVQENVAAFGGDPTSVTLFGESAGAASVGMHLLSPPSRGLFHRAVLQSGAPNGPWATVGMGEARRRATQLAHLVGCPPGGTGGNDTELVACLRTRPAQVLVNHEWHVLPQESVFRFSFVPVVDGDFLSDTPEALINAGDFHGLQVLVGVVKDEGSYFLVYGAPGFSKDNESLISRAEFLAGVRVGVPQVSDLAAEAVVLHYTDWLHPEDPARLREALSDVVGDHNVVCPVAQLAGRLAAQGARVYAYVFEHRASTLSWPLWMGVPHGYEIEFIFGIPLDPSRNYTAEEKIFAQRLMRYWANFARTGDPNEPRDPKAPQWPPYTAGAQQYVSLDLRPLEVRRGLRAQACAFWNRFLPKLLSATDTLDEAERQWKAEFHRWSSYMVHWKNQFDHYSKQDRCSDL
From the text: National Center for Advancing Translational Sciences [NCATS]
Division of Preclinical Innovation [DPI]
U.S. Environmental Protection Agency [EPA]
National Institutes of Environmental Health Sciences [NIEHS]
National Toxicology Program [NTP]
U.S. Food and Drug Administration [FDA]
Acetylcholinesterase (AChE) is the primary cholinesterase in the body that hydrolyzes a key neurotransmitter, acetylcholine. Inhibition of AChE activity can lead to neurotoxicity. The known inhibitors include organophosphorous pesticides (OP), chemical warfare agents, drugs, and various phytochemicals.
A homogenous cell-based assay using the Amplite Colormetric acetylcholinesterase assay kit (AAT Bioquest, Sunnyvale, CA) was used to evaluate the chemicals in the Tox21 10K library that inhibit AChE activity. The assay uses 5, 5-dithiobis-(2-nitrobenzoic acid) (DTNB) to quantify the thiocholine produced from the hydrolysis of acetylthiocholine by AChE from the SH-SY5Y cells.
Tox21 Assay Protocol Summary:
For the cell-based AChE assay, 2,000 SH-SY5Y cells in 4 uL/well were dispensed into black, clear-bottom 1536-well plates using a Multidrop Combi dispenser (Thermo Scientific, MA). The assay plates were incubated overnight at 37 C to allow cells to attach to the wells, followed by the transfer of 23 nL of compound or DMSO (vehicle control) by a Pintool Station (Wako Automation, CA). The plates were incubated for 30 min at 37 C and 5% CO2, followed by the addition of 4 uL of detection cocktail solution (DTNB, acetylthiocholine) into each well using a Flying Reagent Dispenser (Beckman Coulter, CA) and then 90 min incubation at 37 C.
`COc1ccc2c(c1OC)C(=O)O[C@@H]2[C@H]1c2c(cc3c(c2OC)OCO3)CCN1C` was tested, and the Potency was “inactive”. `CCCC(=O)C(=O)O` was tested, and the Potency was “inactive”. With `CNCC(O)c1ccc(O)c(O)c1` (stereo not given) the outcome was “inactive”. In the case of `CC(C)(C)OC(=O)c1ccc(O)cc1`, the Potency is reported as “inactive”. With `OCCN1CN(CCO)CN(CCO)C1` the Potency was “inactive”. `NC(=O)N1c2ccccc2CC(=O)c2ccccc21` was tested, and the Potency was “inactive”. For `Cc1ccc(OC(=O)c2ccccc2O)cc1`, the Potency was “inactive”. With `CCCCCCOC(=O)NC(=N)c1ccc(NCc2nc3cc(C(=O)N(CCC(=O)OCC)c4ccccn4)ccc3n2C)cc1` the Potency was “inactive”. Work on `C[C@@H](O)[C@H](N)C(=O)O` yielded an activity, negative = inhibition of 2.29% [at 23.6 µM]. `c1cc2c3c(c1)ccc1cccc(c13)C2` was tested, and the Potency was “inactive”. With `CCCCOC(=O)CC` the Potency was “inactive”. With `COC(=O)/C=C\C(=O)O` the Potency was “inactive”. `CC1CC(=O)NN=C1c1ccc(NCC(C)(C)NCC(O)COc2cc(Cl)ccc2C#N)cc1` (stereo not given) was tested, and the Potency was 24.5 µM (active). With `O=S1OCCO1` the Potency was “inactive”. `N=C(N)S(=O)O` was tested, and the Potency was “inactive”. In the case of `Cc1nc(-c2ccc(Cl)cc2)oc1COC(C)(C)C(=O)O`, the Potency is reported as “inactive”. In the case of `C(=C\c1ccccc1)/c1ccccc1`, the Potency is reported as “inactive”. `CCCCCCNC(=O)n1cc(F)c(=O)[nH]c1=O` was tested, and the Potency was “inactive”. For `COc1cc(-c2ccc(N=C=O)c(OC)c2)ccc1N=C=O`, the Potency was “inactive”. `O=C(OC(=O)c1ccccc1)c1ccccc1` was tested, and the Potency was “inactive”. In the case of `CC(=O)Oc1ccc(C(C)=O)cc1`, the Potency is reported as “inactive”. For `Cc1cccc(N(C)C(=S)Oc2ccc3c(c2)CCC3)c1`, the Potency was “inactive”. With `c1ccc(-c2ccc(-c3ccccc3)cc2)cc1` the activity, negative = inhibition was -0.11% [at 23.6 µM]. For `NC(=O)c1ccccc1`, the Potency was “inactive”. In the case of `CC(=O)N[C@@H](CC(C)C)C(=O)O`, the Potency is reported as “inactive”. `O=C(/C=C/c1ccc(O)c(O)c1)O[C@@H]1C[C@@](OC(=O)/C=C/c2ccc(O)c(O)c2)(C(=O)O)C[C@@H](O)[C@@H]1O` was tested, and the Potency was “inactive”. With `Nc1cccc(S(=O)(=O)O)c1` the Potency was “inactive”. With `CCCCC` the Potency was “inactive”. In the case of `Nc1nc(-c2ccccc2)c(Br)c(=O)[nH]1`, the Potency is reported as “inactive”. In the case of `CCCCCCCCCCCCCCCC`, the Potency is reported as “inactive”. For `Cc1cc(O)c(C(C)(C)C)cc1C(C)(C)C`, the Potency was “inactive”. In the case of `N[C@H]1C(O)O[C@H](CO)[C@@H](O)[C@@H]1O` (stereo not given in full), the Potency is reported as “inactive”. `O=C(O)c1c(O)c(-c2ccccc2)nc2ccccc12` was tested, and the Potency was “inactive”. For `CC1=CCC2C(C1)C2(C)C` (stereo not given), the Potency was “inactive”. With `CC(CCc1ccc2c(c1)OCO2)NN` (stereo not given) the Potency was “inactive”. With `O=S(=O)(O)c1cc(I)c(O)c2ncccc12` the Potency was “inactive”. `CC1CCC(C(C)(C)O)CC1` (stereo not given) was tested, and the Potency was “inactive”. With `CCOC(=O)OC(=O)OCC` the Potency was “inactive”. In the case of `CN(C(=O)C(Cl)Cl)c1ccc(OC(=O)c2ccco2)cc1`, the Potency is reported as “inactive”. With `CC(C)(C)c1ccccc1` the Potency was “inactive”.
